Out of some 5,500 compounds screened, about 2,000 (36%) were called active. Another 18% or so got no clear call; they are omitted. The list shows a part of the results. Unmarked numbers belong to inactive results. Rule as the data show it: active = normalized growth mostly below about 0.91 (no sharp cut-off); inconclusive = no clear call, values can overlap the other calls; inactive = mostly above about 0.92.
Experiment: chemical genetic growth profiling, strain panel (AID 1159580);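 also: tested at 20 µM; growth read once vehicle control cultures reached saturation at 30 °C; 1 = growth at the plate median or of vehicle wells; lower values mean less growth of the strain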
Settings: growth OD

N=C(N)c1ccc(OCCCCCOc2ccc(C(=N)N)cc2)cc1
normalized growth (S. cerevisiae deletion strains, locus YJR043C, strain POL32, hits give low values): 0.909 | normalized growth (S. cerevisiae deletion strains, locus YJR075W, strain HOC1, hits give low values): 0.918 | normalized growth (S. cerevisiae deletion strains, locus YKL009W, strain mrt4, hits give low values): 0.942 | normalized growth (S. cerevisiae deletion strains, locus YKL068W, hits give low values): 0.92 (active) | normalized growth (S. cerevisiae deletion strains, locus YKL085W, strain MDH1 (second series), hits give low values): 0.936 | normalized growth (S. cerevisiae deletion strains, locus YKL085W, strain MDH1, hits give low values): 0.936 | normalized growth (S. cerevisiae deletion strains, locus YKL160W, strain elf1, hits give low values): 0.948 | normalized growth (S. cerevisiae deletion strains, locus YKL190W, strain CNB1, hits give low values): 0.959 | normalized growth (S. cerevisiae deletion strains, locus YKR001C, strain vps1, hits give low values): 0.952 | normalized growth (S. cerevisiae deletion strains, locus YKR026C, strain gcn3, hits give low values): 0.967 | normalized growth (S. cerevisiae deletion strains, locus YKR091W, strain srl3, hits give low values): 0.961 | normalized growth (S. cerevisiae deletion strains, locus YLL001W, strain dnm1, hits give low values): 0.916 | normalized growth (S. cerevisiae deletion strains, locus YLL026W, hits give low values): 0.97 | normalized growth (S. cerevisiae deletion strains, locus YLL041C, strain sdh2, hits give low values): 0.974 | normalized growth (S. cerevisiae deletion strains, locus YLR027C, strain aat2, hits give low values): 0.951 | normalized growth (S. cerevisiae deletion strains, locus YLR039C, strain RIC1, hits give low values): 1.09 | normalized growth (S. cerevisiae deletion strains, locus YLR058C, strain SHM2, hits give low values): 0.977 | normalized growth (S. cerevisiae deletion strains, locus YLR102C, strain apc9, hits give low values): 0.939 | normalized growth (S. cerevisiae deletion strains, locus YLR221C, strain rsa3, hits give low values): 0.958 | normalized growth (S. cerevisiae deletion strains, locus YLR258W, strain gsy2, hits give low values): 0.963 | normalized growth (S. cerevisiae deletion strains, locus YLR262C, strain YPT6 (second series), hits give low values): 0.988 | normalized growth (S. cerevisiae deletion strains, locus YLR262C, strain YPT6, hits give low values): 1.11 | normalized growth (S. cerevisiae deletion strains, locus YLR268W, strain sec22, hits give low values): 0.887 | normalized growth (S. cerevisiae deletion strains, locus YLR320W, strain mms22, hits give low values): 0.89 | normalized growth (S. cerevisiae deletion strains, locus YLR330W, strain CHS5, hits give low values): 0.999 | normalized growth (S. cerevisiae deletion strains, locus YLR342W, strain FKS1 (second series), hits give low values): 0.89 | normalized growth (S. cerevisiae deletion strains, locus YLR342W, strain FKS1, hits give low values): 0.958 | normalized growth (S. cerevisiae deletion strains, locus YLR357W, strain rsc2, hits give low values): 0.979 | normalized growth (S. cerevisiae deletion strains, locus YLR370C, strain arc18, hits give low values): 0.954 | normalized growth (S. cerevisiae deletion strains, locus YLR371W, strain rom2, hits give low values): 0.929 | normalized growth (S. cerevisiae deletion strains, locus YLR384C, strain iki3, hits give low values): 0.944 | normalized growth (S. cerevisiae deletion strains, locus YLR418C, strain cdc73, hits give low values): 0.789 (active) | normalized growth (S. cerevisiae deletion strains, locus YML016C, strain PPZ1, hits give low values): 0.991 | normalized growth (S. cerevisiae deletion strains, locus YML032C, strain rad52, hits give low values): 0.828 (active) | normalized growth (S. cerevisiae deletion strains, locus YML120C, strain ndi1, hits give low values): 0.956 | normalized growth (S. cerevisiae deletion strains, locus YML124C, strain tub3, hits give low values): 0.943 | normalized growth (S. cerevisiae deletion strains, locus YMR058W, strain fet3, hits give low values): 0.828 (active) | normalized growth (S. cerevisiae deletion strains, locus YMR078C, strain ctf18, hits give low values): 0.912 | normalized growth (S. cerevisiae deletion strains, locus YMR125W, strain sto1, hits give low values): 0.949 | normalized growth (S. cerevisiae deletion strains, locus YMR129W, hits give low values): 0.974 | normalized growth (S. cerevisiae deletion strains, locus YMR205C, strain PFK2, hits give low values): 0.758 (active) | normalized growth (S. cerevisiae deletion strains, locus YMR223W, strain ubp8, hits give low values): 0.868 (active) | normalized growth (S. cerevisiae deletion strains, locus YMR231W, strain pep5, hits give low values): 0.965 | normalized growth (S. cerevisiae deletion strains, locus YMR263W, strain SAP30, hits give low values): 0.93 | normalized growth (S. cerevisiae deletion strains, locus YMR307W, strain GAS1, hits give low values): 0.554 (active) | normalized growth (S. cerevisiae deletion strains, locus YNL067W, strain RPL9B, hits give low values): 0.93 | normalized growth (S. cerevisiae deletion strains, locus YNL071W, strain lat1, hits give low values): 0.957 | normalized growth (S. cerevisiae deletion strains, locus YNL128W, strain TEP1, hits give low values): 0.926 | normalized growth (S. cerevisiae deletion strains, locus YNL153C, strain GIM3, hits give low values): 0.958 | normalized growth (S. cerevisiae deletion strains, locus YNL209W, strain ssb2, hits give low values): 0.948 | normalized growth (S. cerevisiae deletion strains, locus YNL233W, strain BNI4, hits give low values): 0.927 | normalized growth (S. cerevisiae deletion strains, locus YNL248C, strain rpa49, hits give low values): 0.955 | normalized growth (S. cerevisiae deletion strains, locus YNL250W, strain rad50, hits give low values): 0.894 (active) | normalized growth (S. cerevisiae deletion strains, locus YNL271C, strain bni1, hits give low values): 0.929 | normalized growth (S. cerevisiae deletion strains, locus YNL298W, strain CLA4, hits give low values): 0.931 | normalized growth (S. cerevisiae deletion strains, locus YNL307C, strain MCK1, hits give low values): 0.811 (active) | normalized growth (S. cerevisiae deletion strains, locus YNL322C, strain KRE1 (second series), hits give low values): 0.918 | normalized growth (S. cerevisiae deletion strains, locus YNL322C, strain KRE1, hits give low values): 0.972 | normalized growth (S. cerevisiae deletion strains, locus YNR049C, strain mso1, hits give low values): 0.941 | normalized growth (S. cerevisiae deletion strains, locus YNR052C, strain pop2, hits give low values): 0.823 (active) | normalized growth (S. cerevisiae deletion strains, locus YOL006C, strain TOP1, hits give low values): 1.11 | normalized growth (S. cerevisiae deletion strains, locus YOL012C, strain htz1): 0.566 | normalized growth (S. cerevisiae deletion strains, locus YOL147C, strain pex11, hits give low values): 0.939 | normalized growth (S. cerevisiae deletion strains, locus YOR001W, strain rrp6, hits give low values): 0.94 | normalized growth (S. cerevisiae deletion strains, locus YOR061W, strain CKA2, hits give low values): 0.964 | normalized growth (S. cerevisiae deletion strains, locus YOR069W, strain VPS5, hits give low values): 0.964 | normalized growth (S. cerevisiae deletion strains, locus YOR070C, strain gyp1, hits give low values): 0.97 | normalized growth (S. cerevisiae deletion strains, locus YOR080W, strain dia2, hits give low values): 0.936 | normalized growth (S. cerevisiae deletion strains, locus YOR083W, strain WHI5, hits give low values): 0.927 | normalized growth (S. cerevisiae deletion strains, locus YOR106W, strain vam3, hits give low values): 0.997 | normalized growth (S. cerevisiae deletion strains, locus YOR136W, strain idh2, hits give low values): 0.95 | normalized growth (S. cerevisiae deletion strains, locus YOR144C, strain elg1, hits give low values): 0.921 (active) | normalized growth (S. cerevisiae deletion strains, locus YOR184W, strain ser1, hits give low values): 0.832 (active) | normalized growth (S. cerevisiae deletion strains, locus YOR265W, strain rbl2, hits give low values): 0.962 | normalized growth (S. cerevisiae deletion strains, locus YOR270C, strain vph1, hits give low values): 1.17 | normalized growth (S. cerevisiae deletion strains, locus YOR290C, strain snf2, hits give low values): 0.946 | normalized growth (S. cerevisiae deletion strains, locus YOR316C, strain cot1, hits give low values): 0.943 | normalized growth (S. cerevisiae deletion strains, locus YPL051W, strain arl3, hits give low values): 0.98 | normalized growth (S. cerevisiae deletion strains, locus YPL055C, strain LGE1, hits give low values): 0.943 | normalized growth (S. cerevisiae deletion strains, locus YPL078C, strain atp4, hits give low values): 1.03 | normalized growth (S. cerevisiae deletion strains, locus YPL106C, strain sse1, hits give low values): 0.948 | normalized growth (S. cerevisiae deletion strains, locus YPL240C, strain hsp82, hits give low values): 0.989 | normalized growth (S. cerevisiae deletion strains, locus YPL241C, strain CIN2, hits give low values): 0.973 | normalized growth (S. cerevisiae deletion strains, locus YPR119W, strain clb2, hits give low values): 0.934 | normalized growth (S. cerevisiae deletion strains, locus YPR141C, strain kar3, hits give low values): 0.905 (active) | normalized growth (S. cerevisiae deletion strains, locus YPR163C, strain tif3, hits give low values): 0.901 (active) | normalized growth (S. cerevisiae deletion strains, locus YPR167C, strain met16, hits give low values): 0.944 | normalized growth (S. cerevisiae deletion strains, strain wtn01, hits give low values): 0.891 (active) | normalized growth (S. cerevisiae strains, strain wild type, hits give low values): 0.94

From PubChem BioAssay AID1159580 (chemical genetic matrix, 2015)
